This is a sample that favours compounds with a hit; in the whole collection about 3.7% have one here.
tim23-1 inh: inhibits growth of tim23-1 mutant yeast. inhibition, % at 20 µM. 1.3% of 330,000 active. S. cerevisiae tim23-1 growth, BacTiter-Glo luminescence, 24 h;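 active means growth inhibition of the mutant yeast at or above 50%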;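 further: temperature-sensitive mutant grown at 25 °C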
TIM10 inh: inhibits growth of TIM10 yeast strain; 1.4% of 330,000 active; S. cerevisiae TIM10 strain growth, BacTiter-Glo luminescence, 24 h; AID 463195; inhibition, % at 10 µM;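 active means inhibition of 40% or more at the single tested concentration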;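 further: wild-type TIM10 isogenic control strain grown at permissive 25 °C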
V-ATPase pH: regulators of yeast V-ATPase proton transport; response, % at 10 µM; S. cerevisiae, pHLuorin cytosolic pH fluorescence; 0.37% of 350,000 active; in the data active means response mostly above about 7.3%, no sharp cut-off; inactive means mostly below about 5.4%; further: actives read high
PfHsp90 set2: reduces growth (ATP signal) of yeast expressing P. falciparum Hsp90; S. cerevisiae expressing PfHsp90, BacTiter-Glo ATP, 48 h; yeast lacking PDR1 and PDR3 efflux regulators; inhibition, % at 9.4 µM; 0.32% of 310,000 active;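 active means every replicate shows inhibition above about 80%, whatever the replicate mean, limit read from the data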
tim10-1 inh: growth inhibitors of tim10-1 mutant yeast | 2.2% of 330,000 active | S. cerevisiae tim10-1 ts strain growth, BacTiter-Glo, 24 h | inhibition, % at 20 µM;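 active means inhibition of at least 40%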;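 further: mutant grown at 25 °C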
V-ATPase pH SP: yeast V-ATPase proton transport regulation | shares compounds with V-ATPase pH | S. cerevisiae pHLuorin cytosolic pH | response, % at 10 µM | 2% of 980 active; in the data active means response above about 24%
A number is an active result; 0 = inactive; - = no result shown.

SMILES | tim23-1 inh | TIM10 inh | V-ATPase pH | PfHsp90 set2 | tim10-1 inh | V-ATPase pH SP
CCOC(=O)C(=O)c1cn(C2OCC(OC(C)=O)C(OC(C)=O)C2OC(C)=O)c2ccccc12 (stereo not given) | 0 | 0 | 14 | 0 | 0 | 0
Cc1ccc(NC(=O)C(C)N2C(=O)C3CC=C(Cl)CC3C2=O)cc1 (stereo not given) | 0 | 0 | 0 | 0 | 0 | -
O=S(=O)(O)c1cc(O)ccc1O | 0 | 0 | 15 | 0 | 0 | 0
CN(CC(=O)N1CCN(Cc2ccccc2)CC1)C(=O)Cc1ccc(Cl)c(Cl)c1 | 0 | 0 | 0 | 0 | 0 | -
CCOC(=O)C(=O)N=Nc1c(O)[nH]c2ccccc12 | 0 | 0 | 0 | 0 | 0 | 0
Brc1cc(-c2ccccc2)nc(-c2ccccc2)n1 | 0 | 0 | 0 | - | 0 | -
Cc1cc(C)c(S(=O)(=O)Cc2ccccc2)c(OC(C)C)n1 | 0 | 0 | 0 | 0 | 0 | -
Nc1nnc(SCC(=O)Nc2ccc(N3CCOCC3)c(Cl)c2)s1 | 0 | 0 | 7.4 | 0 | 0 | 0
CCn1cc(C(=O)NCc2ccco2)c(=O)c2ccc(C)nc21 | 0 | 0 | 6.7 | 0 | 0 | 0
CC(C)N(C(=O)CSc1nnnn1C1CCCC1)C(C)C | 0 | 0 | 8.1 | 0 | 0 | 0
CC(=O)c1cccc(S(=O)(=O)N2CCN(c3ccccc3F)CC2)c1 | 0 | 0 | 12 | 0 | 0 | 0
CC(c1ccco1)N(C(=O)C12CC3(C)CC(C)(CC(C)(C3)C1)C2)c1ccccn1 (stereo not given) | 0 | 0 | 13 | - | 0 | 0
Cc1nc(Nc2ccc(S(N)(=O)=O)cc2)sc1C(=O)Nc1ccccc1 | 0 | 0 | 0 | 0 | 0 | -
CC(SCc1ccccc1)C(=O)Nc1ccccc1Br (stereo not given) | 0 | 0 | 11 | 0 | 0 | 0
COc1cc2cc(/C=C/C(=O)c3ccco3)c(Cl)nc2cc1OC | 0 | 0 | 0 | 0 | 0 | -
CCSC(=O)N1c2ccc(OC)cc2C=CC1C#N (stereo not given) | - | - | 0 | 0 | - | -
CCOC(=O)N=Nc1c(O)n(CC)c2ccccc12 | 0 | 0 | 0 | 0 | 0 | 0
CN(CC(=O)Nc1ccccc1Br)C(=O)c1cc([N+](=O)[O-])ccc1N1CCOCC1 | 0 | 0 | 7.0 | 0 | 0 | 0
COc1ccc(C(=O)NCCn2cc(SCC(=O)NCC3CCCO3)c3ccccc32)cc1OC (stereo not given) | 0 | 0 | 8.1 | 0 | 0 | 0
CC(=O)Nc1nc2c(C)c(Cl)ccc2s1 | 0 | 0 | 0 | 0 | 0 | -
CCCCN(C)CCCNC(=O)CN1C(=O)CSc2ccc(S(=O)(=O)N3CCOCC3)cc21 | 0 | 0 | 9.5 | - | 0 | 0
Cc1ccc(C(=O)CCC(=O)NC2=NCCS2)cc1 | 0 | 0 | 0 | 0 | 0 | 0
CCOC(=O)Cn1c(=O)c(-c2cc(Br)ccc2N)nc2ccccc21 | 0 | 0 | 31 | 0 | 0 | 0
CC(=O)c1cccc(S(=O)(=O)NC2CCSc3ccccc32)c1 (stereo not given) | 0 | 0 | 0 | 0 | 0 | -
N#CCCN(Cc1cccnc1)S(=O)(=O)c1ccc(S(=O)(=O)NC2CCCCC2)cc1 | 0 | 0 | 8.6 | 0 | 0 | 0
SMILES | tim23-1 inh | TIM10 inh | V-ATPase pH | PfHsp90 set2 | tim10-1 inh | V-ATPase pH SP
O=C(/C=C/c1ccccc1[N+](=O)[O-])Oc1ccccc1 | 0 | 0 | - | - | 0 | -
COc1ccc(OCc2nn3c(-c4ccccn4)nnc3s2)cc1 | 0 | 0 | 9.5 | 0 | 0 | 0
COc1cccc(NC(=O)CN(C)S(=O)(=O)c2ccc3c(c2)NC(=O)CS3)c1 | 0 | 0 | 0 | 0 | 0 | 0
Cc1cc(OCCCC(=O)NC2=NCCS2)ccc1Cl | 0 | 0 | 9.5 | 0 | 0 | 0
CCOC(=O)Cn1c(C)cc(=O)c2ccccc21 | 0 | 0 | 0 | 0 | 0 | 0
CC(=O)OC(C(=O)N1CCN(c2ccccc2F)CC1)c1ccccc1 (stereo not given) | 0 | 0 | 12 | 0 | 0 | 0
Cn1c(CO)cnc1S(=O)(=O)Cc1c(Cl)cccc1Cl | 0 | 0 | 0 | 0 | 0 | -
CC(C)NC(=S)N(C)C1(c2ccccc2Cl)CCCCC1=O (stereo not given) | 0 | 0 | 0 | 0 | 0 | -
COc1ccccc1C(CC(=O)N1CCCC1)c1ccc2c(c1)OCO2 (stereo not given) | 0 | 0 | 6.8 | 0 | 0 | 0
C#CCOc1ccccc1/C=N/NC(=O)c1ccccc1OCc1ccccc1 | 0 | 0 | 0 | 0 | 0 | -
CCOC(=O)N1CCN(C(=O)c2cc3n(n2)C(C(F)(F)F)CC(c2ccc4c(c2)OCO4)N3)CC1 (stereo not given) | 0 | 0 | 7.4 | 0 | 0 | 0
COc1ccc(NC(=O)c2ccc(NC(=O)c3cccs3)cc2)cc1 | 0 | 0 | 0 | 0 | 0 | -
O=C(NC(=S)Nc1ccccc1N1CCCC1)c1ccc(-c2cccc([N+](=O)[O-])c2)o1 | 0 | 0 | 0 | 0 | 0 | -
CN(C)c1ccc(C2/C(=C(/O)c3ccc(Br)cc3)C(=O)C(=O)N2C)cc1 (stereo not given) | 0 | 0 | 0 | 0 | 0 | -
Cc1cc(N2CCN(c3ccccn3)CC2)n2nc(C)nc2n1 | 0 | 0 | 8.4 | 0 | 0 | 0
CCCOc1ccc(-c2nc(OCC)c3ccccc3n2)cc1 | 0 | 0 | 0 | 0 | 0 | -
Nc1ccc(S(=O)(=O)Nc2nc(-c3ccccc3)cc(-c3ccccc3O)n2)cc1 | - | - | 0 | - | - | -
C=CCNC(=O)/C(C#N)=C/c1ccc(SC)cc1 | 0 | 0 | 0 | 0 | 0 | -
CC1CCN(C(=O)CCCl)c2ccccc21 (stereo not given) | - | - | 0 | 0 | - | -
CCN(C(=O)COC(=O)c1cc(-c2ccccc2)nc2ccc(Br)cc12)C1CCS(=O)(=O)C1 (stereo not given) | 0 | 0 | 10.0 | 0 | 0 | 0
NC(=O)C1(NC2CCCCC2)CCN(Cc2ccccc2)CC1 | - | - | 0 | 0 | - | -
O=C(Cc1ccc2c(c1)OCCO2)N1CCN(S(=O)(=O)c2ccccc2C(F)(F)F)CC1 | 0 | 0 | 12 | 0 | 0 | 0
CCCNC(=O)C(Cc1cccc(C#N)c1)NC(=O)c1cccc([N+](=O)[O-])c1 (stereo not given) | 0 | 0 | 0 | 0 | 0 | -
COc1ccccc1OCc1nn[nH]n1 | 0 | 0 | 0 | 0 | 0 | -
COc1ccc(N=c2cc(-c3ccc(O)cc3)oc3ccccc23)cc1 | 0 | 0 | 0 | 0 | 0 | -
O=C(COC(=O)CNS(=O)(=O)c1ccc(Cl)cc1)NC1CCCCC1 | 0 | 0 | 0 | - | 0 | -
CN(C)S(=O)(=O)n1cc(/C=C(\NC(=O)c2ccccc2)C(=O)N2CCCC2)c2ccccc21 | 0 | 0 | 0 | 0 | 0 | -
CC(C)Cn1c(SC(C)C(=O)NC2CC2)nnc1-c1ccccc1F (stereo not given) | 0 | 0 | 0 | 0 | 0 | -
Cc1cc(OCC(=O)c2cccc(C(F)(F)F)c2)n2cnnc2n1 | 0 | 0 | 0 | 0 | 0 | -
COc1ccc(-c2cn3c(C)c(C(=O)N4CCN(c5ccc(F)cc5)CC4)sc3n2)cc1 | 0 | 0 | 0 | 0 | 0 | -

Bioassay records: PubChem BioAssay, several laboratories
